Data as given in PubChem BioAssay AID1159580 (chemical genetic matrix, 2015).
Out of some 5,500 compounds screened, about 2,000 (36%) were called active. Inconclusive results (about 18%) are left out. No stated cut-off is given here; in the data, active means normalized growth mostly below about 0.91 (no sharp cut-off); inconclusive means no clear call, values can overlap the other calls; inactive means mostly above about 0.92. The list shows a part of the results.

Assay: chemical genetic growth profiling, strain panel (AID 1159580);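 further: tested at 20 µM; growth read once vehicle control cultures reached saturation at 30 °C; 1 = growth at the plate median or of vehicle wells; lower values mean less growth of the strain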
Settings: growth OD

Measured: normalized growth

COc1ccc([C@@H]2CC(=O)c3c(O)cc(O)cc3O2)cc1O
inactive: S. cerevisiae deletion strains, locus YJR043C, strain POL32, hits give low values 0.966 | S. cerevisiae deletion strains, locus YJR066W, strain TOR1, hits give low values 0.95 | S. cerevisiae deletion strains, locus YJR075W, strain HOC1, hits give low values 1.03 | S. cerevisiae deletion strains, locus YKL009W, strain mrt4, hits give low values 1.01 | S. cerevisiae deletion strains, locus YKL068W, hits give low values 0.998 | S. cerevisiae deletion strains, locus YKL085W, strain MDH1 (second series), hits give low values 0.99 | S. cerevisiae deletion strains, locus YKL085W, strain MDH1, hits give low values 0.99 | S. cerevisiae deletion strains, locus YKL160W, strain elf1, hits give low values 0.954 | S. cerevisiae deletion strains, locus YKR001C, strain vps1, hits give low values 1 | S. cerevisiae deletion strains, locus YKR026C, strain gcn3, hits give low values 0.982 | S. cerevisiae deletion strains, locus YKR091W, strain srl3, hits give low values 0.973 | S. cerevisiae deletion strains, locus YLL001W, strain dnm1, hits give low values 0.947 | S. cerevisiae deletion strains, locus YLL026W, hits give low values 0.993 | S. cerevisiae deletion strains, locus YLL041C, strain sdh2, hits give low values 0.982 | S. cerevisiae deletion strains, locus YLR027C, strain aat2, hits give low values 1 | S. cerevisiae deletion strains, locus YLR039C, strain RIC1, hits give low values 1.06 | S. cerevisiae deletion strains, locus YLR058C, strain SHM2, hits give low values 1.01 | S. cerevisiae deletion strains, locus YLR102C, strain apc9, hits give low values 1.01 | S. cerevisiae deletion strains, locus YLR113W, strain HOG1, hits give low values 1.02 | S. cerevisiae deletion strains, locus YLR221C, strain rsa3, hits give low values 0.959 | S. cerevisiae deletion strains, locus YLR258W, strain gsy2, hits give low values 0.977 | S. cerevisiae deletion strains, locus YLR262C, strain YPT6 (second series), hits give low values 0.972 | S. cerevisiae deletion strains, locus YLR262C, strain YPT6, hits give low values 1.03 | S. cerevisiae deletion strains, locus YLR268W, strain sec22, hits give low values 1.06 | S. cerevisiae deletion strains, locus YLR320W, strain mms22, hits give low values 0.93 | S. cerevisiae deletion strains, locus YLR330W, strain CHS5, hits give low values 1.01 | S. cerevisiae deletion strains, locus YLR342W, strain FKS1 (second series), hits give low values 0.979 | S. cerevisiae deletion strains, locus YLR342W, strain FKS1, hits give low values 0.976 | S. cerevisiae deletion strains, locus YLR357W, strain rsc2, hits give low values 0.953 | S. cerevisiae deletion strains, locus YLR370C, strain arc18, hits give low values 0.97 | S. cerevisiae deletion strains, locus YLR371W, strain rom2, hits give low values 1.01 | S. cerevisiae deletion strains, locus YLR384C, strain iki3, hits give low values 0.972 | S. cerevisiae deletion strains, locus YLR418C, strain cdc73, hits give low values 0.937 | S. cerevisiae deletion strains, locus YML016C, strain PPZ1, hits give low values 1 | S. cerevisiae deletion strains, locus YML032C, strain rad52, hits give low values 0.991 | S. cerevisiae deletion strains, locus YML120C, strain ndi1, hits give low values 0.974 | S. cerevisiae deletion strains, locus YML124C, strain tub3, hits give low values 1.01 | S. cerevisiae deletion strains, locus YMR058W, strain fet3, hits give low values 0.969 | S. cerevisiae deletion strains, locus YMR078C, strain ctf18, hits give low values 1.01 | S. cerevisiae deletion strains, locus YMR125W, strain sto1, hits give low values 0.96 | S. cerevisiae deletion strains, locus YMR129W, hits give low values 0.988 | S. cerevisiae deletion strains, locus YMR205C, strain PFK2, hits give low values 0.952 | S. cerevisiae deletion strains, locus YMR223W, strain ubp8, hits give low values 0.978 | S. cerevisiae deletion strains, locus YMR231W, strain pep5, hits give low values 0.98 | S. cerevisiae deletion strains, locus YMR263W, strain SAP30, hits give low values 1.03 | S. cerevisiae deletion strains, locus YMR307W, strain GAS1, hits give low values 0.952 | S. cerevisiae deletion strains, locus YNL067W, strain RPL9B, hits give low values 1.03 | S. cerevisiae deletion strains, locus YNL071W, strain lat1, hits give low values 0.979 | S. cerevisiae deletion strains, locus YNL183C, strain NPR1, hits give low values 0.944 | S. cerevisiae deletion strains, locus YNL209W, strain ssb2, hits give low values 0.986 | S. cerevisiae deletion strains, locus YNL233W, strain BNI4, hits give low values 1 | S. cerevisiae deletion strains, locus YNL248C, strain rpa49, hits give low values 0.97 | S. cerevisiae deletion strains, locus YNL250W, strain rad50, hits give low values 1.02 | S. cerevisiae deletion strains, locus YNL271C, strain bni1, hits give low values 1.01 | S. cerevisiae deletion strains, locus YNL298W, strain CLA4, hits give low values 1.02 | S. cerevisiae deletion strains, locus YNL307C, strain MCK1, hits give low values 1.01 | S. cerevisiae deletion strains, locus YNL322C, strain KRE1 (second series), hits give low values 0.987 | S. cerevisiae deletion strains, locus YNR049C, strain mso1, hits give low values 0.973 | S. cerevisiae deletion strains, locus YNR052C, strain pop2, hits give low values 1.02 | S. cerevisiae deletion strains, locus YOL012C, strain htz1 1.12 | S. cerevisiae deletion strains, locus YOL147C, strain pex11, hits give low values 0.998 | S. cerevisiae deletion strains, locus YOR001W, strain rrp6, hits give low values 0.988 | S. cerevisiae deletion strains, locus YOR061W, strain CKA2, hits give low values 1 | S. cerevisiae deletion strains, locus YOR069W, strain VPS5, hits give low values 1 | S. cerevisiae deletion strains, locus YOR070C, strain gyp1, hits give low values 0.975 | S. cerevisiae deletion strains, locus YOR080W, strain dia2, hits give low values 0.979 | S. cerevisiae deletion strains, locus YOR083W, strain WHI5, hits give low values 0.934 | S. cerevisiae deletion strains, locus YOR106W, strain vam3, hits give low values 0.946 | S. cerevisiae deletion strains, locus YOR136W, strain idh2, hits give low values 1.01 | S. cerevisiae deletion strains, locus YOR144C, strain elg1, hits give low values 0.999 | S. cerevisiae deletion strains, locus YOR184W, strain ser1, hits give low values 0.986 | S. cerevisiae deletion strains, locus YOR231W, strain MKK1, hits give low values 1.02 | S. cerevisiae deletion strains, locus YOR265W, strain rbl2, hits give low values 0.983 | S. cerevisiae deletion strains, locus YOR270C, strain vph1, hits give low values 0.933 | S. cerevisiae deletion strains, locus YOR290C, strain snf2, hits give low values 0.924 | S. cerevisiae deletion strains, locus YOR316C, strain cot1, hits give low values 1 | S. cerevisiae deletion strains, locus YPL051W, strain arl3, hits give low values 0.967 | S. cerevisiae deletion strains, locus YPL055C, strain LGE1, hits give low values 1.02 | S. cerevisiae deletion strains, locus YPL078C, strain atp4, hits give low values 0.952 | S. cerevisiae deletion strains, locus YPL106C, strain sse1, hits give low values 0.965 | S. cerevisiae deletion strains, locus YPL240C, strain hsp82, hits give low values 0.997 | S. cerevisiae deletion strains, locus YPL256C, strain CLN2, hits give low values 1.03 | S. cerevisiae deletion strains, locus YPR119W, strain clb2, hits give low values 1.01 | S. cerevisiae deletion strains, locus YPR141C, strain kar3, hits give low values 1.01 | S. cerevisiae deletion strains, locus YPR163C, strain tif3, hits give low values 1.01 | S. cerevisiae deletion strains, locus YPR167C, strain met16, hits give low values 1 | S. cerevisiae deletion strains, strain wtn01, hits give low values 1.03 | S. cerevisiae strains, strain wild type, hits give low values 1.01
